# Data as given in PubChem BioAssay AID1362 (SRMLSC, 2008).
# Out of some 190,000 compounds screened, about 4,000 (2.1%) were called active. Cut-off read from the data, not from the text of the source: active = inhibition above about 58%; inactive = the rest, inconclusive results apart; tested in S. cerevisiae. Many of the other results were omitted from the sample, so actives are more common in it than they were.
# Experiment: growth inhibition of WT strain, primary screen, mitochondrial fusion inhibitor project, WT and mutant strains, chemical genetic (AID 1362)
# Details: mitochondrial fusion phenotypic screen, at 10 µM
# [1] = WT strain, growth inhibition, stronger effect = higher value
SMILES,inhibition [1],inhibition (mutant strain inhibition) [%]
Cc1ccccc1NC(=O)CNc1ccccc1N1CCCCC1,67.2% (active),13.6
CC(C)(C)c1csc(NC2=NS(=O)(=O)c3ccccc32)n1,-0.65% (inactive),-32.5
COc1cccc(NC(=S)NCc2ccccn2)c1,-0.62% (inactive),6.49
Cc1ccc(N(C(=O)c2sc(C)nc2C)C(C(=O)NC(C)(C)C)c2ccncc2)cc1 (stereo not given),-8.21% (inactive),7.16
COc1cccc(NC(=O)COC(=O)CCOc2ccccc2OC)c1,-0.47% (inactive),-4.38
CCc1ccccc1NC(=O)/C(=C/c1ccccc1)c1ccccc1,64.8% (active),9.35
COc1ccccc1N1CCN(CC(=O)NCCc2ccc(S(N)(=O)=O)cc2)CC1,-0.9% (inactive),3.52
CCn1c(SCC(=O)Nc2cc(C)c(Cl)cc2OC)nnc1-c1ccco1,23% (inactive),32.2
Cc1cc([N+](=O)[O-])nn1CCCC(=O)Nc1cccnc1Cl,-5.91% (inactive),-23.5
Cc1cc(Nc2ccccc2)n(C(=O)c2ccc(N)cc2)n1,-10.2% (inactive),32.9
CCNC(=S)NNC(=O)C1CCN(Cc2ccccc2)CC1,2.38% (inactive),-10.7
CN(CCOc1ccc(Br)cc1)CC(=O)Nc1cccc(S(=O)(=O)NC2=NCCC2)c1,-4.79% (inactive),-2.03
COc1ccc2c(c1)CCc1c(C(=O)N3CCc4ccccc4C3)noc1-2,73.9% (active),68
Cc1ccccc1NC(=S)N(CCCN1CCOCC1)Cc1cccs1,20.9% (inactive),-3.99
Cc1cc(/C=N/NC(=O)c2cccnc2)c(C)n1CC(C)C,-2.78% (inactive),-1.44
COc1cccc(-c2nc3cc(C)ccc3o2)c1,26.9% (inactive),17.7
CC1Cc2ccccc2N1C(=O)CSc1nnc(C2CC2)n1C (stereo not given),-5.06% (inactive),2.15
COc1ccc(-c2ccc(CNCCCN3CCOCC3)o2)cc1Cl,6.85% (inactive),12.6
CC(C)N1C(=S)SC(C)(C)C1n1oc(=O)n(-c2ccc(Cl)c(Cl)c2)c1=O (stereo not given),76.3% (active),19.9
c1ccc(Nc2nc(N3CCOCC3)c3ccccc3n2)cc1,44.7% (inactive),45.5
COc1ccc(C(=O)CN(C(=O)c2ccc(Cl)cc2)N2C(=O)c3ccccc3C2=O)cc1,6.73% (inactive),27.8
C=CCn1c(N)c(S(=O)(=O)c2cccs2)c2nc3ccccc3nc21,-1.23% (inactive),0.9

SMILES,inhibition [1],inhibition (mutant strain inhibition) [%]
Cc1ccc(S(=O)(=O)Cc2cc(-c3ccc(Cl)cc3)no2)cc1,17.1% (inactive),12.1
Cn1cccc1C(C#N)c1ccccc1C#N (stereo not given),-2.23% (inactive),-5.92
CN(CCc1cn[nH]c1)C(=O)CC1C(=O)NCCN1Cc1cccc(Oc2ccccc2)c1 (stereo not given),0.86% (inactive),0.64
c1ccc(-c2cn3cccnc3n2)cc1,7.76% (inactive),-1.07
Cc1nnnn1/C(=C\c1ccccc1)C(=O)OCC(=O)N1CC2(C)CC1CC(C)(C)C2 (stereo not given),60.3% (active),11.4
CC(C)(C)Cc1nnc(NC(=O)c2cc(-c3ccccc3)nc3ccccc23)s1,34.7% (inactive),9.7
CCCCc1nc(NCc2ccccc2)c(C#N)c2c1CCCC2,-9.79% (inactive),2.15
Clc1ccc(CSc2nnc(/C=C/c3ccccc3)o2)c(Cl)c1,38% (inactive),26.7
O=C(/C=C/c1ccccc1)N/C(=C/c1ccccc1)C(=O)Nc1ccccc1O,-8.09% (inactive),-0.03
CCn1nccc1C(=O)Nc1ccc(Cl)c(Cl)c1,27.7% (inactive),28.1
Cc1nc2ccccc2c2oc(C(=O)NCC3CCCO3)cc12 (stereo not given),1.66% (inactive),-8.79
CCOC(=O)N/N=C/c1cn(Cc2ccccc2Cl)c2ccccc12,-3.34% (inactive),-14.2
CCOc1ccc2c(c1)C(c1ccc(C)cc1)=NNC(c1ccc(C)cc1)=N2,45.3% (inactive),35.7
COc1ccccc1CSc1ncc(-c2ccc([N+](=O)[O-])cc2)[nH]1,63.4% (active),30.7
COC(=O)c1ccc(C2C3=C(Nc4nnnn42)c2ccccc2OC3)cc1 (stereo not given),98.5% (active),-8.54
CCC(C(=O)OCC(=O)Nc1ccc(C(=O)Nc2ccc(OC)cc2)cc1)c1ccccc1 (stereo not given),12.9% (inactive),-13.4
O=C(Nc1ccccc1)c1nnsc1S(=O)(=O)c1ccc(Cl)cc1,98.5% (active),97.8
COc1ccc(C2CC(c3cccs3)=NN2C(=O)CSc2nncs2)cc1OC (stereo not given),-1.36% (inactive),-8.65
CCOC(=O)c1cnc(-n2nc(C)cc2C)nc1-n1nc(C)cc1C,-11.1% (inactive),-5.08
O=C(CCn1ccc([N+](=O)[O-])n1)Nc1nccs1,-14.4% (inactive),2.54
O=C(CCc1ccccc1)NCc1cccnc1,-0.16% (inactive),17.5
Cc1ccc2nc(NCCCNC(=O)c3cnccn3)c(C#N)cc2c1,90.6% (active),-2.29

SMILES,inhibition [1],inhibition (mutant strain inhibition) [%]
COCCOCCn1cnc2ccccc21,-10.3% (inactive),-7.09
CCCN(C(=O)CSc1nnnn1C)c1c(N)n(Cc2ccccc2)c(=O)[nH]c1=O,-4.08% (inactive),-15.2
COc1ccc(NC(=O)CCNS(=O)(=O)c2ccc3c(c2)c(=O)n(C)c(=O)n3C)cc1OC,-9.99% (inactive),2.95
S=C(NN=C1CCN(Cc2ccccc2)CC1)NC1CCCCC1,38.9% (inactive),25
COc1ccc(C2CC(c3cccs3)=NN2C(=O)CSc2nnc(N)s2)cc1OC (stereo not given),-8.12% (inactive),-5.34
O=C(c1ccc2c(c1)OCO2)N1CCN(C(=O)c2ccco2)CC1,-13.2% (inactive),-33.3
Cc1cc(C)c(C2C3=C(Nc4c2c(C)nn4-c2ccccn2)c2ccccc2C3=O)c(C)c1 (stereo not given),78.7% (active),55
COC(=O)CNC(=O)c1ccc(OC2CCN(C(=O)C3CC3)CC2)cc1,1.17% (inactive),10.2
Cc1ccc(Nc2ccccc2N)cc1,48.4% (inactive),33.4
CCN(CC)CCNC(=O)c1ccc(NS(=O)(=O)c2ccc3c(c2)OCCO3)cc1,-8.91% (inactive),1.15
Cc1ccc(NC(=S)N(CCCN2CCCC2)Cc2cccn2Cc2ccc(Cl)cc2)cc1,83.8% (active),31.5
O=C(NCc1ccccc1Cl)C1CCCO1 (stereo not given),-11.3% (inactive),7.12
O=c1cc(N2CCCCC2)c(-c2ccccc2)nn1Cc1cccc(F)c1,87.9% (active),46.3
COc1ccc(OC)c(NC(=O)CN2CCN(C(=O)c3ccco3)CC2)c1,-14.9% (inactive),-24.9
O=C(N/N=C/c1c(Cl)[nH]c2ccccc12)c1sc2ccccc2c1Cl,61.8% (active),41.3
CC(=O)NC1C(Oc2ccc(C=O)cc2)OC(COC(C)=O)C(OC(C)=O)C1OC(C)=O (stereo not given),-6.93% (inactive),-11.4
Cc1ccc(NC(=O)OCc2cncs2)cc1,-3.01% (inactive),3.18
CN(C)S(=O)(=O)c1cccc(C(=O)Nc2cccnc2)c1,-9.84% (inactive),2.94
CCCCN(CC(=O)NC(C)(C)C)C(=O)C(=O)Nc1ccc2c(c1)OCCO2,-14.6% (inactive),11
CCCc1cc(-c2nc(-c3ccc(C)cc3)cs2)ccn1,77.9% (active),50.8
COc1ccccc1N1CCN(/N=C\C(Br)=C\c2ccccc2)CC1,15.4% (inactive),14.3
COC(=O)C1=C(Nc2ccc(OC)cc2)C=C(C)C(C(=O)OC)C1c1ccc(C)cc1 (stereo not given),11.5% (inactive),5.72

SMILES,inhibition [1],inhibition (mutant strain inhibition) [%]
O=C(Nc1ccccc1Cl)/C(Cl)=C(\Cl)S(=O)c1ccccc1 (stereo not given),95.8% (active),92.8
Cc1nn(CC(=O)NCc2ccccn2)c(C)c1[N+](=O)[O-],-4.5% (inactive),4.36
O=C(O)c1cccc(NC(=S)N/N=C/c2c[nH]c3ccccc23)c1,-10.2% (inactive),4.36
NS(=O)(=O)c1cccc(NC(=O)CSc2nc3ccccc3n2-c2ccccc2)c1,-7.39% (inactive),1
CCn1ccnc1CN1CCCC(C(=O)c2ccc3c4c(cccc24)CC3)C1 (stereo not given),42.3% (inactive),36.2
CS(=O)(=O)N(CC(=O)N1CCN(Cc2ccc3c(c2)OCO3)CC1)c1ccc2c(c1)OCO2,-12% (inactive),-4.62
O=C(c1ccco1)N1CCN(C(=O)C2c3ccccc3Oc3ccccc32)CC1,71.1% (active),6.75
CC(=O)C1=C(O)C(=O)N(c2cccnc2)C1c1ccc([N+](=O)[O-])cc1 (stereo not given),2.65% (inactive),-8.89
O=C(COc1ccc(-c2ccccc2)cc1)NN=C1CCCC1,2.21% (inactive),-3.38
Cc1cccc(C(=O)NCC(=O)OCC(=O)N2CC3(C)CC2CC(C)(C)C3)c1 (stereo not given),-4.43% (inactive),5.06
COc1ccc(CS(=O)/C(Cl)=C(/Cl)C(=O)Nc2ccc(OC)nc2)cc1 (stereo not given),80% (inactive),83.5
O=C1NC(Nc2nc3ccccc3s2)(C(F)(F)F)C(=O)N1C1CCCCC1 (stereo not given),68.5% (active),15.8
CCc1ccccc1NC(=O)c1cccs1,2.87% (inactive),-2.72
CC1=CC2=NC(=O)CC(C)(C(=O)N(CC(=O)NC(C)(C)C)Cc3ccccc3)N2C=C1 (stereo not given),-18.1% (inactive),-9.57
CS(=O)(=O)N(Cc1ccccc1Cl)c1ccc(C(=O)NCc2cccnc2)cc1,1.43% (inactive),5.31
CC(=O)N1CCN(S(=O)(=O)c2c(F)cc(F)c(Cl)c2F)CC1,-3.19% (inactive),3.15
O=C1Nc2ccc([N+](=O)[O-])cc2C1=Nc1cccc(CO)c1,0.18% (inactive),6.98
c1n[nH]c(NCc2ccc3c(c2)OCO3)n1,76.9% (active),23
CCN=C1SC(CC(=O)Nc2ccc(C)cc2)C(=O)N1CC (stereo not given),-14.8% (inactive),6.26
